Reference: PubChem BioAssay (NCI)
The panel holds about 79,000 compounds, 15% with a hit somewhere; the sample as a whole holds those more often. Cut-off read from the data, not from the text of the source: active = growth inhibition above about 70%; inactive = the rest.

How the values were obtained:
[1] = NCI Yeast Anticancer Drug Screen. Data for the rad50 strain (AID 155);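 note: 0% = growth of vehicle-only cultures of the same strain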; details: S. cerevisiae rad50 strain growth inhibition; at 50.0 µM; stronger effect = higher value
Summary of the method: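 DNA repair mutant yeast, compound exposure, growth read-out; inhibition is taken relative to vehicle.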

[2] = NCI Yeast Anticancer Drug Screen. Data for the mec2-1 strain (AID 157); details: S. cerevisiae mec2-1 strain, at 50.0 µM, stronger effect = higher value
Summary of the method: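 Vehicle-treated cultures served as reference for growth inhibition of compound-exposed mec2-1 yeast.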

[3] = NCI Yeast Anticancer Drug Screen. Data for the cln2 rad14 strain (AID 165);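 note: 0% = growth equal to vehicle treated cultures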; details: S. cerevisiae cln2 rad14 strain, at 50.0 µM, stronger effect = higher value
Summary of the method: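 Each compound was tested on cln2 rad14 yeast. Inhibition of growth was calculated against vehicle-exposed controls.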

[4] = NCI Yeast Anticancer Drug Screen. Data for the bub3 strain (AID 167); details: S. cerevisiae bub3 mutant strain, at 50.0 µM, stronger effect = higher value
Summary of the method: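 In this screen, a yeast mutant lacking normal mitotic checkpoint function is challenged with compound. Relative growth versus vehicle gives the inhibition value.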

[5] = NCI Yeast Anticancer Drug Screen. Data for the mlh1 rad18 strain (AID 175); details: S. cerevisiae mlh1 rad18 strain growth inhibition; at 50.0 µM; stronger effect = higher value
Summary of the method: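 Vehicle-treated cultures served as the reference for growth inhibition in a yeast strain carrying DNA damage repair alterations exposed to each compound.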

[6] = NCI Yeast Anticancer Drug Screen. Data for the sgs1 mgt1 strain (AID 161);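 note: 0% = growth of cultures given vehicle only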; details: S. cerevisiae sgs1 mgt1 strain, at 50.0 µM, stronger effect = higher value
Summary of the method: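 Mutant yeast exposed to compound; growth scored against vehicle-only wells.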

Measured: growth inhibition

CC(=O)OCC1OC(OC(C)=O)C(N(C)C(C)=O)C(OC(C)=O)C1OC(C)=O (stereo unspecified)
inactive: [1] 32.8% | [2] 18.6% | [3] 20.6% | [4] -0.55% | [5] 35.6%

CC(=O)Nc1ccc(C(=O)NN2C(=O)C(Cl)/C2=C/c2ccco2)cc1 (stereo unspecified)
inactive: [1] 1.1% | [2] -8.55% | [3] -4.75% | [4] -22.8% | [5] -20.4%

O=C(O)C1C(C(=O)O)C2C3C4C1C1C2C3C41 (stereo unspecified)
inactive: [1] 2.9% | [2] 3.15% | [3] -21.9% | [4] 13.3% | [5] -0.15%

COc1ccc(CC(CN)P(=O)(O)O)cc1 (stereo unspecified)
inactive: [1] 29.3% | [2] 4.2% | [3] 4.45% | [4] 15.1% | [5] 4%

COc1c(-c2ccc(F)cc2)oc2c(CC(=O)O)cccc2c1=O
inactive: [1] -0.35% | [2] -19.2% | [3] 3.2% | [4] -7.6% | [5] -26.5%

c1ccc2cc(C3OCC4(CCC4)CO3)ccc2c1
inactive: [1] 11.6% | [2] -1.35% | [6] 3.1% | [3] -26.8% | [4] 24.8% | [5] -6.9%

O=c1cnc2c(ccc3ccccc32)[nH]1
inactive: [1] -2.7% | [2] -20.8% | [3] 6.55% | [4] 8.4% | [5] -5.95%

COc1c2ccoc2c(OC)c2oc(=O)ccc12
inactive: [1] 13.3% | [2] -23.6% | [3] 17.2% | [4] -4% | [5] -2.45%

CNNCCCC(=O)NC(C)C
inactive: [1] -5.7% | [2] 6.65% | [3] 2.75% | [4] 7.8% | [5] 7.85%

CN(C)C(=NN)N(C)C
inactive: [1] 0.5% | [2] -2.3% | [3] -34% | [4] 3.6% | [5] -3.9%

CC(C)(Oc1ccc2c(=O)cc(-c3ccccc3)oc2c1)C(=O)Nc1c(Cl)cccc1Cl
inactive: [1] 7.95% | [2] -18.8% | [3] -59% | [4] 9.75% | [5] -14.8%

CC1=C(O)c2cc3c(cc2C(=O)C1=O)OCO3
inactive: [1] -21.5% | [2] -0.95% | [3] -15.6% | [4] -18.4% | [5] 26.9%

O=C1c2cc3c(cc2C(=O)c2[nH]ncc21)OCO3
inactive: [1] 60.5% | [2] 30.4% | [3] -20.2% | [4] 19.1% | [5] 17.2%

NCCCc1ccc2c(c1)OCO2
inactive: [1] 42.2% | [2] 6.45% | [3] 47.7% | [4] 30.4% | [5] 50.5%

CCOC(=O)Nc1cc2c(c(N)n1)N=C(c1ccc(OC)cc1)CN2
inactive: [1] 33.1% | [2] -6.75% | [3] 30% | [4] 21.5% | [5] 11.2%

O=c1c2ccccc2nc(-c2ccccc2)n1-c1cc(C(F)(F)F)cc(C(F)(F)F)c1
inactive: [1] -20.5% | [2] -23% | [3] 10.8% | [4] 4% | [5] 5.95%

O=C(SCSC(=O)c1ccccc1)c1ccccc1
inactive: [1] -11.3% | [2] 10.9% | [3] -18.5% | [4] 32.8% | [5] 2%

CN(C=O)c1ccc(C(=O)O)cc1
inactive: [1] 4.35% | [2] 11.9% | [3] 2% | [4] 17.6% | [5] 10.6%

Nc1ccc(S(=O)(=O)Nc2cnc3c(Cl)cccc3n2)cc1
inactive: [1] -11% | [2] 4.2% | [3] -39.5% | [4] 32.2% | [5] -0.6%

Nc1cccc(CC(N)C(=O)O)c1 (stereo unspecified)
inactive: [1] -1.95% | [2] -5.55% | [3] -44.1% | [4] -4.5% | [5] 1.7%

COc1ccc(C2COc3c(ccc(OC)c3OC)C2=O)cc1OC (stereo unspecified)
inactive: [1] -20.7% | [2] -1% | [3] -6.5% | [4] -0.5% | [5] -18.5%

Cc1ccc(NC(=O)Oc2ccc(C#N)cc2)cc1Cl
inactive: [1] 9.45% | [2] 5.85% | [3] 17.8% | [4] 29.8% | [5] 27.1%

CCOC(=O)/C(=C/c1ccc(C#N)cc1)N(CC)CC
inactive: [1] -3.95% | [2] -13.1% | [3] 24.4% | [4] -3.9%

CCC(C)(C)N
inactive: [1] 0.3% | [2] 2.7% | [3] -73.2% | [4] 9.15% | [5] -20.2%

C/C(=N\O)c1ccc2[nH]c(C)cc(=O)c2c1
inactive: [1] 2.95% | [2] 5.7% | [3] -32.9% | [4] -1.15% | [5] 12.7%

O=c1oc2c(Cl)cc(Cl)cc2cc1-c1nc2ccccc2[nH]1
inactive: [1] 29.1% | [2] 38.2% | [3] 9.65% | [4] 14.1% | [5] 12.6%

Clc1ccc(-c2oc(-c3ccc(Cl)cc3)c3ccccc23)cc1
inactive: [1] -3.85% | [2] -13.2% | [3] -78.2% | [4] -15.5% | [5] -23.6%

CC(C)=C1C2C=CC1C(CO)C2CO (stereo unspecified)
inactive: [1] 9.8% | [2] -4.4% | [3] -64% | [4] 2.2% | [5] 10.8%

CCC(C(C)=O)C(C)C (stereo unspecified)
inactive: [1] 5.2% | [2] 6.55% | [3] 7.2% | [4] -2% | [5] 13.3%

O=C(N/N=C\c1cc(=O)[nH]c(=O)[nH]1)c1ccccc1
inactive: [1] -18.1% | [2] -2.95% | [3] -6.75% | [4] -14.2% | [5] 2.9%

O=C1CC(c2ccccc2)C(c2ccccc2)C1C(=O)OC1CCCCC1 (stereo unspecified)
inactive: [1] 0.5% | [2] 2.85% | [3] -62.5% | [4] 0.55% | [5] -15.4%

CCCCCOC(=O)c1cccc(C)c1
inactive: [1] 3.7% | [2] 10.5% | [6] -5.2% | [3] -4.7% | [4] -1.65% | [5] 2.5%

C=CCNC(=S)/N=C/C(C(=O)Nc1ccccc1)=C(/C)O
inactive: [1] -55.6% | [2] -18.1% | [3] -27.2% | [4] -50.9% | [5] -20.6%

OCc1c(CO)c(-c2ccc(Cl)cc2)n2c1CCC2
inactive: [1] 29.4% | [2] -15% | [3] 29.2% | [4] -6.35% | [5] 34.5%

O=C(O)c1[nH]c(=O)[nH]c(=O)c1CN1CCCCC1
inactive: [1] -39.8% | [2] -21.6% | [3] -29.9% | [4] -23.4% | [5] -0.75%

O=C1c2ccccc2C(=O)C1(O)c1c[nH]c2ccccc12
inactive: [1] -1.55% | [2] 12.1% | [3] 6.85% | [4] -18% | [5] 23.6%

O=C1C=CC(=Nc2ccc3c(c2)C(=O)c2cc(F)ccc2-3)O1
inactive: [1] -0.35% | [2] -6.7% | [3] -2.15% | [4] 1.35% | [5] 5.3%

Cc1c(-c2ccccc2)n[nH]c1-c1[nH]nc(-c2ccccc2)c1C
inactive: [1] -9.7% | [2] -16.9% | [3] -15% | [4] -41.1% | [5] -19.1%

O=S(=O)(N/N=C(/CC/C(=N\NS(=O)(=O)c1ccccc1)c1ccccc1)c1ccccc1)c1ccccc1
inactive: [1] 27.7% | [2] 5.2% | [3] 7.55% | [4] -2% | [5] 7.95%

CCCCCCCCCCNCC(=O)O
inactive: [1] -11.1% | [2] -16.6% | [3] -7.6% | [4] -1.6% | [5] -8.95%
